Measured values from PubChem BioAssay (NCATS).
Records with an inconclusive call do not appear. Active and inactive are the calls of the source. Unless noted, the call rests on the fitted dose curve; in most records, active means well fitted curve in the direction sought with a large enough effect; inconclusive means small, poorly fitted or top-dose-only effect, or another doubt; inactive means no such curve, though single readings can be large; an effect the other way counts as inactive or inconclusive.

Columns and labels:
[1] = AP1 Signaling Pathway (AID 357; active means well fitted curve in either direction with a large enough effect, not every such curve was filed as active; further: on the % scale 0 is the no-effect control and ±100 the full control effect); conditions: ME-180 AP-1-bla reporter, EGF-induced, beta-lactamase ratio, 5 h; at 7.69 µM (top of the series) unless noted
In short: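 AP-1-bla ME-180 cells with beta-lactamase reporter under AP-1 response element, stimulated with EC50 EGF; compounds titrated, 5 hours at 37 degrees Celsius. CCF4 read at 460/530 nm ratio; positive and negative modulators judged by AC50.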

[2] = biological target: Cytochrome P450 1A2 (Homo sapiens) (UniProt P05177); assay: p450-cyp1a2 (AID 410; calls by dose curve; further: potency means the concentration at half of the fitted maximal effect)
In short: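 20nM CYP1A2 with 100uM Luciferin-ME (at Km) in 100mM KPO4; compound preincubated 10 min, NADPH regeneration added, 60 min at room temperature. Luciferin quantified by luminescence after detection reagent; normalized to 57 uM furafylline.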

[3] = NFAT Signaling Pathway (AID 444; active means well fitted curve in either direction with a large enough effect, not every such curve was filed as active;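 further: carbachol stimulus at about its EC50 of 1 µM final; on the % scale 0 is the no-effect control and ±100 the full control effect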); conditions: Jurkat NFAT-bla M1, carbachol, beta-lactamase ratio, 5 h; at 7.69 µM (top of the series) unless noted
In short: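 Jurkat cells with NFAT-driven β-lactamase reporter and co-expressed M1 receptor, stimulated with carbachol (final 1 uM, ~EC50), compound titration, 5 h at 37 °C. CCF4 loaded 1 h at RT; 460/530 nm ratio gave %activity and AC50.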

[4] = Stat Signaling Pathway (AID 446; active means well fitted curve in either direction with a large enough effect, not every such curve was filed as active;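 further: ME-180 cervical cancer cells given 40 pM IL-6 alongside compound; SIE-controlled beta-lactamase reporter measured as 460/530 nm FRET emission ratio; on the % scale 0 is the no-effect control and ±100 the full control effect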); conditions: ME-180 SIE beta-lactamase reporter, IL-6 stimulated, 5 h; at 7.69 µM (top of the series) unless noted
In short: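 IL-6/STAT signaling read in ME-180 cells via an SIE beta-lactamase reporter. Stimulus was 40 pM IL-6 (its AC50) for 5 hrs, so both activation and inhibition register.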

[5] = biological target: Glucocorticoid receptor (Homo sapiens) (UniProt P04150); assay: GR-GFP Redistribution (AID 450;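 active means compounds whose dose series gives a full or clear partial fitted curve of increased nuclear translocation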; further: potency means the concentration at half of the fitted maximal effect); conditions: U2OS GR-GFP nuclear translocation, laser cytometry, 2 h
[6] = biological target: Glucocorticoid receptor (Homo sapiens) (UniProt P04150); assay: GR-EFC Redistribution (AID 451; calls by dose curve; further: potency means the concentration at half of the fitted maximal effect); conditions: CHO-K1 GR-EFC translocation, beta-gal luminescence, 2 h
In short: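 CHO-K1 cells expressing nuclear EA and GR-ED fragments of b-gal; compounds titrated up to 46 uM final, 2 h at 37 C. GR nuclear translocation read as complemented b-gal luminescence after 1 h RT detection.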

[7] = biological target: Mitogen-activated protein kinase 10 (Mus musculus) (UniProt Q61831); assay: JNK3 AlphaScreen Assay (AID 530; active means well fitted curve in either direction with a large enough effect, not every such curve was filed as active;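 further: kinase came from lysate of stimulated human HepG2 cells; signal reports phosphorylation of biotinylated GST-cJun 1-79 at Ser73 with 10 µM ATP; on the % scale 0 is the no-effect control and ±100 the full control effect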)
In short: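 Pre-activated (IL-1β/TNFα) JNK3 in HepG2 lysates phosphorylates biotin-GST-cJun(1-79), 10 uM ATP; anti-phospho-cJun(Ser73) AlphaScreen read at room temperature, pH 7.6 Tris buffer. Compounds pre-incubated 15 min as titrations.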

[8] = biological target: 3',5'-cyclic-AMP phosphodiesterase 4B (Homo sapiens) (UniProt Q07343); assay: qHTS Assay for Inhibitors of PDE-IV (AID 607; active means well fitted activation curve with a large enough effect in the main read-out, with a control signal flat, not every such curve was filed as active; further: % of control where 0% means no effect)
In short: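 Live HEK293 cells with a modified cyclic nucleotide-gated (CNG) channel report intracellular cAMP via membrane-potential dye fluorescence (ex 535/em 590 nm). Endogenous PDE-IV was targeted. Compounds were tested at up to 22.9 uM final; RO 20-1724 100 uM served as control.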

[9] = biological target: Cytochrome P450 2C9 (Homo sapiens) (UniProt P11712); assay: qHTS Assay for Inhibitors and Substrates of Cytochrome P450 2C9 (AID 883); further: potency means the concentration at half of the fitted maximal effect; nearly all actives have a fitted effect of over 60% in size
In short: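 Signal: luciferase luminescence reporting luciferin produced by CYP2C9. Conditions: 10nM enzyme, Luciferin-H 100uM at KM, 25mM KPO4, 37C, 60 min NADPH-driven reaction. Reference: 57uM sulphaphenazole as 100% inhibition.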

[10] = biological target: Cytochrome P450 3A4 (Homo sapiens) (UniProt P08684); assay: qHTS Assay for Inhibitors and Substrates of Cytochrome P450 3A4 (AID 884); further: potency means the concentration at half of the fitted maximal effect; nearly all actives have a fitted effect of over 50% in size
In short: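 20 nM human CYP3A4 with 25 uM Luciferin-PPXE (at KM) in 200 mM KPO4, preincubated 10 min with compound; NADPH regeneration started a 60 min RT reaction. Luciferin detected by luminescence, normalized to 57 uM ketoconazole as full inhibition.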

[11] = biological target: Cytochrome P450 3A4 (Homo sapiens) (UniProt P08684); assay: qHTS Assay for Activators of Cytochrome P450 3A4 (AID 885); further: nearly all actives have a fitted effect of over 65% in size
In short: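 Quantitative HTS format: compounds preincubated with 20nM human CYP3A4 and Luciferin-PPXE substrate at KM, reaction started by NADPH regeneration, stopped after 60 min, luciferase luminescence read 20 min later.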

[12] = biological target: Cytochrome P450 2D6 (Homo sapiens) (UniProt P10635); assay: qHTS Assay for Inhibitors and Substrates of Cytochrome P450 2D6 (AID 891); further: potency means the concentration at half of the fitted maximal effect; nearly all actives have a fitted effect of over 60% in size
In short: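 Human CYP2D6 (5 nM) with 30 uM Luciferin-ME EGE (at Km) in 100 mM KPO4, compound preincubated 10 min, then NADPH regeneration system for 60 min at room temperature. Luciferin read by luminescence; normalized to 1.43 uM quinidine.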

[13] = biological target: Cytochrome P450 2C19 (Homo sapiens) (UniProt P33261); assay: qHTS Assay for Inhibitors and Substrates of Cytochrome P450 2C19 (AID 899); further: potency means the concentration at half of the fitted maximal effect; nearly all actives have a fitted effect of over 60% in size
In short: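 Signal comes from luciferase acting on luciferin released by CYP2C19-mediated hydroxylation of Luciferin-H EGE, 10uM (KM). Assay mix: 5nM enzyme, 50mM KPO4; 60 min at 37C with NADPH regeneration. Data normalized against 57uM ketoconazole.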

[14] = biological target: Dual specificity protein kinase CLK4 (Homo sapiens) (UniProt Q9HAZ1); assay: qHTS Assay for Inhibitors of CDC-like Kinase 4 (Kinase-Glo Assay) (AID 1770); further: nearly all actives have a fitted effect of over 65% in size; further: potency means the concentration at half of the fitted maximal effect
In short: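 Recombinant human Clk4 (25 nM) phosphorylated RS repeat peptide (100 uM) with 1 uM ATP in Tris pH 7.5/MgCl2/EGTA/DTT/Triton buffer for 4.5 h at room temperature. Residual ATP was quantified by Kinase-Glo luciferase luminescence.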

[15] = biological target: Dual specificity protein kinase CLK4 (Homo sapiens) (UniProt Q9HAZ1); assay: qHTS Assay for Inhibitors of CDC-like Kinase 4 (ADP-Glo Assay) (AID 1771); further: nearly all actives have a fitted effect of over 70% in size; further: potency means the concentration at half of the fitted maximal effect
In short: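 25 nM Clk4 with 100 uM RS repeat peptide and 1 uM ATP (final) in buffer with 2 mM MgCl2, 0.5 mM EGTA, 2.5 mM DTT, 0.01% Triton X-100; 1 h at room temperature; ADP-Glo luminescence for ADP formed.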

[16] = biological target: Dual specificity protein kinase CLK4 (Homo sapiens) (UniProt Q9HAZ1); assay: qHTS Assay for Inhibitors of CDC-like Kinase 4 (ADP-FP Assay) (AID 1795); further: nearly all actives have a fitted effect of over 60% in size; further: potency means the concentration at half of the fitted maximal effect
In short: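 Recombinant human Clk4 (6.25 nM) phosphorylated RS repeat peptide (100 uM) with 1 uM ATP in Tris pH 7.5/MgCl2/EGTA/DTT/Triton buffer for one hour. ADP was quantified by Transcreener competitive fluorescence polarization against an ADP calibration curve.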

[17] = biological target: Ubiquitin carboxyl-terminal hydrolase 1 (Homo sapiens) (UniProt O94782); assay: Inhibitors of USP1/UAF1: Pilot qHTS (AID 504865); further: nearly all actives have a fitted effect of over 35% in size; further: potency means the concentration at half of the fitted maximal effect
In short: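 USP1/UAF1 complex (1nM) preincubated with compound 15 min at room temperature, then Ub-Rho substrate (150nM final) added. Fluorescence read kinetically at 480/540 nm, 6 reads every 60 seconds. Buffer: 50mM HEPES pH 7.8, 0.5mM EDTA, 0.1 mg/ml BSA, 1mM TCEP, 0.01% Tween-20.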

[18] = Primary qHTS for small molecule stabilizers of the endoplasmic reticulum resident proteome: Secreted ER Calcium Modulated Protein (SERCaMP) assay (AID 1508630); further: on the % scale 0 is the no-effect control and ±100 the full control effect
In short: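 GLuc-SERCaMP-expressing SH-SY5Y cells, pretreated 16 h with compound, are challenged with thapsigargin to empty ER calcium stores; after 4 h, coelenterazine is added directly to the medium and luminescence is imaged.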

[19] = qHTS Assay for Identification of Small Molecule Agonists for Hypoxia Response Element Signaling Pathway (AID 914; active means well fitted activation curve with a large enough effect in the signal ratio, with a control signal flat, not every such curve was filed as active; the % refers to the signal ratio; further: potency means the concentration at half of the fitted maximal effect; on activation: % of control where 0% means no effect); conditions: ME-180 HRE-bla reporter, beta-lactamase ratio, CoCl2, 17 h; activation: stronger effect = higher value
In short: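 ME-180 cells carrying an HRE-driven beta-lactamase reporter were treated with compounds in a titration series plus an EC50 level of CoCl2 for 17 h at 37 degrees Celsius; CCF4 readout as the 460nm/530nm ratio gave AC50 values.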

[20] = biological target: Lysosomal acid glucosylceramidase (Homo sapiens) (UniProt P04062); assay: Glucocerebrosidase-p2 (AID 348; in the data active means potency below about 10 µM; further: potency means the concentration at half of the fitted maximal effect); conditions: purified GBA, blue fluorogenic substrate, 40 min
In short: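 Compounds titrated from 0.6 nM upwards against 0.2 nM enzyme in pH 5.9 citric acid/KH2PO4, taurocholate, tween-20; blue fluorogenic substrate 80 uM, 40 min room temperature, stopped and read Ex 365/Em 440 for AC50.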

Cytochrome P450 3A4 (Homo sapiens), sequence (P08684 whole entry, looked up): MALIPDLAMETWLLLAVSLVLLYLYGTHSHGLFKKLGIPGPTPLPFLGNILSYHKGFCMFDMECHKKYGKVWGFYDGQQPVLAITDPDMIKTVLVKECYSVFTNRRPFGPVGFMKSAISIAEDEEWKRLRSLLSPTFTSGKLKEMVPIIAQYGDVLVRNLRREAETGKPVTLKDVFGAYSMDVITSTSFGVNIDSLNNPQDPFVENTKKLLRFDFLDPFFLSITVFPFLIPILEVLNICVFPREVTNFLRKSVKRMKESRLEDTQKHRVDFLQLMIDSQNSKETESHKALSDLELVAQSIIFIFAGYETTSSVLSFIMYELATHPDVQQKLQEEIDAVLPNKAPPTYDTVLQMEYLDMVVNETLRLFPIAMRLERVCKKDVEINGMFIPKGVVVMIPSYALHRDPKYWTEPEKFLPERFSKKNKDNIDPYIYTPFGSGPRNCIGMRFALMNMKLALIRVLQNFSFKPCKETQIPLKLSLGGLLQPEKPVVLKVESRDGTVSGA
Cytochrome P450 1A2 (Homo sapiens), sequence (P05177 whole entry, looked up): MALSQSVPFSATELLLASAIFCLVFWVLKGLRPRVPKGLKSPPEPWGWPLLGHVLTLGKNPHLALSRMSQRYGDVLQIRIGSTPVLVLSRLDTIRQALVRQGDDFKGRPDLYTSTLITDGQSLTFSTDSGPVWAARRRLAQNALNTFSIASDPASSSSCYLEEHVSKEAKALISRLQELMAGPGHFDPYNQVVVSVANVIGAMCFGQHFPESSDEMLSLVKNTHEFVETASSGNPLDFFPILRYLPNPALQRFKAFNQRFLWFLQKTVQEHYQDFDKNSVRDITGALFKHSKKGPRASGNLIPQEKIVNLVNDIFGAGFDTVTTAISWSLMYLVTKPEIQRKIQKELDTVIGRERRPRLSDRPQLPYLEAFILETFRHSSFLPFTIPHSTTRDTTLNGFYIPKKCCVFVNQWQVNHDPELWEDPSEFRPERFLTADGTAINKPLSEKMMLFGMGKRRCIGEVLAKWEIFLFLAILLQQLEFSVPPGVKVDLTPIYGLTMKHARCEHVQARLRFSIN
3',5'-cyclic-AMP phosphodiesterase 4B (Homo sapiens), sequence (Q07343 whole entry, looked up): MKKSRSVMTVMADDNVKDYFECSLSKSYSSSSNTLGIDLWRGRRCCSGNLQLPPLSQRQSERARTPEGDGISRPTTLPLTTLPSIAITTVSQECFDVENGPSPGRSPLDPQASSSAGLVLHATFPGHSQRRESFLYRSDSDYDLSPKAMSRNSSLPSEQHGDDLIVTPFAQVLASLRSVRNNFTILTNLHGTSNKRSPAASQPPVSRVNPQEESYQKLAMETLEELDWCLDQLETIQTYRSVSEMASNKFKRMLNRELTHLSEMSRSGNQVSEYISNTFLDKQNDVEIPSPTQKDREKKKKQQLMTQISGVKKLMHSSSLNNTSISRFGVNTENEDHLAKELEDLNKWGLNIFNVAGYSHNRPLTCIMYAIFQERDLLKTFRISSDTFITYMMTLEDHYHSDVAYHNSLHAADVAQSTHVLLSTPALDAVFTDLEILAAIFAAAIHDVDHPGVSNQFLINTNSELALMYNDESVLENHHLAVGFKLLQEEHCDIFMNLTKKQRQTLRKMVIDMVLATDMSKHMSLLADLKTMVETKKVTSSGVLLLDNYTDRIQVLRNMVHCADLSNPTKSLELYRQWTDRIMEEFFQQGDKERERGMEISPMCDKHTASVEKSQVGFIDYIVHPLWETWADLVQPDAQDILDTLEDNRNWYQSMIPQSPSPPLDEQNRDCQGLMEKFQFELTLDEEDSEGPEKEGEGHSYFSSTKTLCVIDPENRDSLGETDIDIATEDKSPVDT
Lysosomal acid glucosylceramidase (Homo sapiens), sequence (P04062 whole entry, looked up): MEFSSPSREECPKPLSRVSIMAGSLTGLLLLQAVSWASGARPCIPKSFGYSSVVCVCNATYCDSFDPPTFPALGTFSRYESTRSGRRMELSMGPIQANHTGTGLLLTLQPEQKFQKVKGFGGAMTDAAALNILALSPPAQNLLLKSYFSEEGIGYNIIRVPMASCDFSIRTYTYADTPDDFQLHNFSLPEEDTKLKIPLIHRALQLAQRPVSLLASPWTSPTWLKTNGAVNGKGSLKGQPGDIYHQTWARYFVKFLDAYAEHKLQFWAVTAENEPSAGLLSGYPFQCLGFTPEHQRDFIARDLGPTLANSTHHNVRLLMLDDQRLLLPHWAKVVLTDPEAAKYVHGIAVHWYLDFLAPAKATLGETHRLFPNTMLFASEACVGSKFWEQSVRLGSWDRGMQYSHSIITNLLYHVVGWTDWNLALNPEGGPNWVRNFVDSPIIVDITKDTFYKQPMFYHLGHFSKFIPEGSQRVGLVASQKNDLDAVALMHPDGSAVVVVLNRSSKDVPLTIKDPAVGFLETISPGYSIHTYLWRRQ
Glucocorticoid receptor (Homo sapiens), sequence (P04150 whole entry, looked up, the tested form may be a part): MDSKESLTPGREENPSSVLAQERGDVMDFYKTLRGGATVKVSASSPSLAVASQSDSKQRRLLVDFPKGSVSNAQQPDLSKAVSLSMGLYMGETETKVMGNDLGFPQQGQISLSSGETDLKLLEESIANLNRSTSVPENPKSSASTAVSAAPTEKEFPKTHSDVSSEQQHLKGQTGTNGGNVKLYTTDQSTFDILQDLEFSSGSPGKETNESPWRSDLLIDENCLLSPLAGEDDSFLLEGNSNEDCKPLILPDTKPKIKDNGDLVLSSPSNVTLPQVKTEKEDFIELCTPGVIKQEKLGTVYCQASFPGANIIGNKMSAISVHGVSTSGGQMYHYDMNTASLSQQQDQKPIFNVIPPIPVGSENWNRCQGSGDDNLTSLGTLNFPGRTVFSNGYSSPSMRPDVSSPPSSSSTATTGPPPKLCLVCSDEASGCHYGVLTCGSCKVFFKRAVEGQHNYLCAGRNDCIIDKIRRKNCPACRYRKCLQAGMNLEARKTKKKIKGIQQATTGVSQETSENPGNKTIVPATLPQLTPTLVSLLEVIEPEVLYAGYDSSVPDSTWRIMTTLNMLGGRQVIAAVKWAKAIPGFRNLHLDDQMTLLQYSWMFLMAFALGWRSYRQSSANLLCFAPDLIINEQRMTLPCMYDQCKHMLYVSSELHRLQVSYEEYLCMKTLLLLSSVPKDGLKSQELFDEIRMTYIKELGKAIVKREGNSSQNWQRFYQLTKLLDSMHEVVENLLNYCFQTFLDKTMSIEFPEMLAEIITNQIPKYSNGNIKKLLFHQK
Dual specificity protein kinase CLK4 (Homo sapiens), sequence (Q9HAZ1 whole entry, looked up): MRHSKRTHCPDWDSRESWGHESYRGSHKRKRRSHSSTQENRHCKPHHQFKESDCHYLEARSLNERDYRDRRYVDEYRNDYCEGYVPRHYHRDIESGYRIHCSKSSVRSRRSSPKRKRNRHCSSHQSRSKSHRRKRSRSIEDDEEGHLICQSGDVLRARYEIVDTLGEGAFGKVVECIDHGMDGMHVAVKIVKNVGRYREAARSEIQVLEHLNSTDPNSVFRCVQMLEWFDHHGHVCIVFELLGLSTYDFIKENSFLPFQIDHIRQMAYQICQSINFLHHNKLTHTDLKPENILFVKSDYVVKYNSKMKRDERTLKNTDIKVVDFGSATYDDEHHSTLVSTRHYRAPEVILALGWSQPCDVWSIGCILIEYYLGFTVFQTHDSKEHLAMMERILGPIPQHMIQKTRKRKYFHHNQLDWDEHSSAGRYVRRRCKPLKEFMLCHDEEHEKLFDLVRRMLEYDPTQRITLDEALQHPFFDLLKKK
Ubiquitin carboxyl-terminal hydrolase 1 (Homo sapiens), sequence (O94782 whole entry, looked up): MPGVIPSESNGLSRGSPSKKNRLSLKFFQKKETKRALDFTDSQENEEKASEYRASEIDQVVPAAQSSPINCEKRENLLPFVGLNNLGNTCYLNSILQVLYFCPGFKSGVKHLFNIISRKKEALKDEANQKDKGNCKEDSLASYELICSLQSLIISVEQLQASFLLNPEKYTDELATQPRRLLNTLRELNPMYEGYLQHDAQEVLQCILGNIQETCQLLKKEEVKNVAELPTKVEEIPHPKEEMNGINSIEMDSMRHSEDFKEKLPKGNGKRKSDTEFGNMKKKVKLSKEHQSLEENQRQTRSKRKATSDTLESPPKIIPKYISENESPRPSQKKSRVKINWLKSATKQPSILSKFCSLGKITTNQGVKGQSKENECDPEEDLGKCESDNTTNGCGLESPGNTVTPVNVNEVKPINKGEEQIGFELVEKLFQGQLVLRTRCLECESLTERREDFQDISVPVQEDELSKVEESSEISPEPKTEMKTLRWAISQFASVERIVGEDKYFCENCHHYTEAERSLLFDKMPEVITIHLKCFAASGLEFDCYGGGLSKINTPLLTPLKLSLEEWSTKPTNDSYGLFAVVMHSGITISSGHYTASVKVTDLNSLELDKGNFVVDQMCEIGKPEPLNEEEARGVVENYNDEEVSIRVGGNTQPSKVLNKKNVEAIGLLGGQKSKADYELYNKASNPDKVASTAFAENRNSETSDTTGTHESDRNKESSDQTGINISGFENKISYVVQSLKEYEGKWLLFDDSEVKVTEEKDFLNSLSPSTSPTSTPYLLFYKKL
Cytochrome P450 2D6 (Homo sapiens), sequence (P10635 whole entry, looked up): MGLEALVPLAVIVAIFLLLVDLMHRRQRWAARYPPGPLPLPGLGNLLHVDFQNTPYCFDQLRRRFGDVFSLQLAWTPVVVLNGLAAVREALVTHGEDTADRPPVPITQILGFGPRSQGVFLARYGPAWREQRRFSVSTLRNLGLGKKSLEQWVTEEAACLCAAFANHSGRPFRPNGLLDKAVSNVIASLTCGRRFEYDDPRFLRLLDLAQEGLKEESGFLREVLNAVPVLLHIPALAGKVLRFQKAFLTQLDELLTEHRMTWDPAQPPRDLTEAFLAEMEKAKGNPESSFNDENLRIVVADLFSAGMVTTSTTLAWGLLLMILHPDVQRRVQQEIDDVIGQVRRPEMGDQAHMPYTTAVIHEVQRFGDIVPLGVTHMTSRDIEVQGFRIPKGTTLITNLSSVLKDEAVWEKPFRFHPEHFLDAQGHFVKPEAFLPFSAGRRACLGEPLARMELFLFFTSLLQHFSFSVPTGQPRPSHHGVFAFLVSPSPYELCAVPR

COc1ccc2[nH]cc(CCNc3ncncc3-c3cccc(NS(C)(=O)=O)c3)c2c1
inactive: activity change, negative = inhibition [1] -19.1% | activity change, negative = inhibition [3] 15.3% | activity, negative = inhibition [4] -18.7% | Potency [5] > 46 µM | Potency [6] > 46 µM | Potency [7] | Potency [8] | Potency [11] | Potency [17] | outcome [18]
active: Potency [2] 12.6 µM | Potency [9] 0.398 µM | Potency [10] 0.398 µM | Potency [12] 3.16 µM | Potency [13] 5.01 µM | Potency [14] 25.1 µM | Potency [15] 35.5 µM | Potency [16] 10 µM

Cc1cccc(CNc2ccnc(-c3ccccc3C(F)(F)F)n2)c1
active: Potency [2] 6.31 µM | Potency [17] 3.98 µM
inactive: activity change, negative = inhibition [1] -10.1% | activity change, negative = inhibition [3] 1.23% | activity, negative = inhibition [4] 5.48% | Potency [5] > 46 µM | Potency [6] > 46 µM | Potency [7] | Potency [11] | activation [19] -2.48% | Potency [14] | Potency [15] | Potency [16] | outcome [18]

COc1cccc(-c2nccc(N(C)Cc3ccco3)n2)c1
active: Potency [2] 0.631 µM | Potency [12] 1.26 µM | Potency [13] 5.01 µM | Potency [14] 8.91 µM | Potency [15] 8.91 µM | Potency [16] 7.94 µM
inactive: activity change, negative = inhibition [1] -11.4% | activity change, negative = inhibition [3] -1.32% | activity, negative = inhibition [4] -2.39% | Potency [5] > 46 µM | Potency [6] > 46 µM | Potency [7] | Potency [8] | Potency [11] | activation [19] -11.6% | outcome [18]

COc1cccc(Cn2c(=O)c(-c3ccc(Cl)cc3)nc3cnc(N4CCOCC4)nc32)c1
inactive: Potency [20] > 11.4 µM | Potency [5] > 9.22 µM | Potency [6] > 46 µM | Potency [7] | Potency [8] | Potency [14] | Potency [15] | Potency [16] | Potency [17] | outcome [18]
active: Potency [19] 1.58 µM

CCNc1ncc2nc(-c3ccc(Cl)cc3)c(=O)n(-c3ccc(OC)cc3)c2n1
inactive: Potency [20] > 11.4 µM | Potency [5] > 9.22 µM | Potency [6] > 46 µM | Potency [8] | Potency [14] | Potency [15] | Potency [16] | Potency [17] | outcome [18]

N#Cc1cccc(-c2ccc3ncnc(N4CCNCC4)c3c2)c1
inactive: activity change, negative = inhibition [1] -0.846% | activity change, negative = inhibition [3] 6.74% | activity, negative = inhibition [4] 11.7% | Potency [5] > 46 µM | Potency [6] > 46 µM | Potency [7] | Potency [8] | Potency [11] | outcome [18]
active: Potency [2] 0.631 µM | Potency [14] 12.6 µM | Potency [15] 22.4 µM | Potency [16] 11.2 µM | Potency [17] 20 µM

O=c1c(-c2ccc(Cl)cc2)nc2cnc(N3CCNCC3)nc2n1CCc1ccccc1
inactive: Potency [20] > 11.4 µM | Potency [5] > 9.22 µM | Potency [6] > 46 µM | Potency [8] | Potency [11] | Potency [14] | Potency [15] | Potency [16] | outcome [18]
